Screening data as filed in PubChem BioAssay.
Sampled rows, rich in hits. Any-hit rate of the full collection: about 1.3%.
LmPK inh: blocks Leishmania mexicana pyruvate kinase activity | 290,000 tested, 0.37% active | Q27686 | Potency, µM (highest dose often 57.5 µM), actives largely listed as inhibitors | purified LmPK, Kinase-Glo ATP luminescence, 1 h
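qHTS format; LmPK 0.1 nM; substrates PEP 0.5 mM and ADP 0.1 mM. One-hour room-temperature incubation, then coupled luciferase luminescence; 0.5 nM enzyme wells mark activation.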
AMA1 RON2 block: AMA1-RON2 (P. falciparum) interaction inhibition. Potency, µM (series often up to 58.2 µM), hits mostly inhibitors. AlphaScreen AMA1-biotinylated RON2 peptide binding. 360,000 tested, 0.2% active; also: nearly all actives have a fitted effect of over 45% in size
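AMA1 (3D7) with his tag at 25 nM final met compounds first, then biotinylated RON2 peptide at 25 nM; detection used donor plus acceptor beads, 10 µg/mL apiece, read by AlphaScreen after 30 min at room temperature.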
AmpC detergent: blocks E. coli AmpC beta-lactamase in detergent assay; P00811; AmpC hydrolysis of nitrocefin, absorbance 480 nm, 0.01% Triton; 370,000 tested, 0.041% active; AID 485294; Potency, µM (doses to about 114 µM), actives largely listed as inhibitors; also: nearly all actives have a fitted effect of over 25% in size
Target sequence (P00811 whole entry, looked up): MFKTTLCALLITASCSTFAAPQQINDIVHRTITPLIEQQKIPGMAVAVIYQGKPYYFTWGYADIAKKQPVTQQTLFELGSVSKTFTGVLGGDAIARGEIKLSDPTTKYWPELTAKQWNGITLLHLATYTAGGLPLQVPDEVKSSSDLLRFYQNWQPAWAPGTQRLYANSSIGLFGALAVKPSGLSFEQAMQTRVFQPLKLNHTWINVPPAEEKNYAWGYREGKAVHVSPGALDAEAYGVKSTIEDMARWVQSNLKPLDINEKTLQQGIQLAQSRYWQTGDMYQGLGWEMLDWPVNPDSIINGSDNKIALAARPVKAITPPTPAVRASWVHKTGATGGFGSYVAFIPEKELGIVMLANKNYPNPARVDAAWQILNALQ
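AmpC (5.3 nM in the dispensed reagent) in 20 mM phosphate pH 7.0 with 0.01% (detergent screen) or 0.0001% Triton X-100 was preincubated with compounds for 15 min at room temperature. Nitrocefin was then added from an 800 uM solution, and hydrolysis was followed at 480 nm.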
AmpC no deterg: inhibitors of E. coli AmpC beta-lactamase without detergent. AID 485341. 330,000 tested, 0.52% active. Potency, µM (top dose mostly 57.1 µM), most hits filed as inhibitors. AmpC nitrocefin hydrolysis, absorbance 480 nm, 0.0001% Triton. P00811; also: nearly all actives have a fitted effect of over 20% in size
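20 mM phosphate pH 7.0 + 0.01% (detergent screen) or 0.0001% Triton X-100; 5.3 nM AmpC reagent; cpd preinc 15 min RT; nitrocefin (800 uM stock) to start; A480 q20 s × 4 min; Activity was normalised to no-enzyme and no-compound control wells.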
Giardia FBPA inh-1: blocks Giardia fructose-bisphosphate aldolase activity | 290,000 tested, 0.71% active | A8B2U2 | Potency, µM (top dose mostly 59.6 µM), hits mostly inhibitors | purified Giardia FBPA; also: nearly all actives have a fitted effect of over 55% in size
Target sequence (A8B2U2 whole entry, looked up): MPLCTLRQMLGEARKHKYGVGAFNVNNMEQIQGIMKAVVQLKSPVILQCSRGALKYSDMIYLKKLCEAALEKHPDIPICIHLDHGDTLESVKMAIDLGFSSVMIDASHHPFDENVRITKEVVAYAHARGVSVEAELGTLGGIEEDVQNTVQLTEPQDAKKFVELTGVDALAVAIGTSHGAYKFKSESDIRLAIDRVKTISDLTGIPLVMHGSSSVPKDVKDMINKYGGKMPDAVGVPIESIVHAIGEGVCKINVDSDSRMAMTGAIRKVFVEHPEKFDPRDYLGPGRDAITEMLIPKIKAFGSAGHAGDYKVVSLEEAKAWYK
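Giardia FBPA (40 nM reagent) was preincubated 10 min at RT with compound (up to 57.5 uM final), then substrate plus GAPDH/TPI/NAD/arsenate coupling system with diaphorase/resazurin was added; resorufin fluorescence (525/598 nm) was read after 20 min.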
Giardia growth: blocks growth of Giardia lamblia trophozoites | Giardia lamblia trophozoite growth inhibition | shares compounds with Giardia FBPA inh-1 | Potency, µM (doses to about 57.5 µM), most hits filed as inhibitors | 1,500 tested, 5% active;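 also: trophozoites exposed to compound for 48 h at 37 °C; nearly all actives have a fitted effect of over 70% in size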
Mammalian tox: mammalian cytotoxicity of Giardia aldolase inhibitor hits; mammalian cell viability counter-screen, qHTS; Potency, µM (top dose mostly 57.5 µM), actives largely listed as inhibitors; AID 2786; shares compounds with Giardia FBPA inh-1; 1,500 tested, 4% active;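 also: Chinese hamster ovary cells used as mammalian cytotoxicity surrogate; viability measured as cellular ATP by luminescence; compound exposure lasted 48 h before reading; nearly all actives have a fitted effect of over 60% in size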
Giardia FBPA inh-2: confirmation of Giardia fructose-bisphosphate aldolase inhibitors; shares compounds with Giardia FBPA inh-1; purified Giardia aldolase enzyme activity, qHTS; Potency, µM (titrated, usually from 57.5 µM), actives largely listed as inhibitors; 1,500 tested, 5% active; also: nearly all actives have a fitted effect of over 45% in size
Rabbit FBPA inh: rabbit FBP aldolase inhibition by Giardia aldolase hits; AID 2794; Rabbit muscle FBPA enzyme inhibition, selectivity counter-screen; Potency, µM (titrated, usually from 57.5 µM), usual class: inhibitors; shares compounds with Giardia FBPA inh-1; 1,500 tested, 4% active; also: nearly all actives have a fitted effect of over 60% in size
GAPDH counter: GAPDH inhibition flagged for Giardia aldolase hits | GAPDH coupling enzyme counterscreen, biochemical, qHTS | Potency, µM (top dose mostly 57.5 µM), most hits filed as inhibitors | shares compounds with Giardia FBPA inh-1 | 1,500 tested, 6% active; also: nearly all actives have a fitted effect of over 55% in size
Each line names hits and unclear results; the compound was inactive in the other large screens (follow-up assays come after a bar, where shown); [ ] = another dose, or the depositor's remark. Calls follow the shape of the dose curve; as a rule, active = well fitted curve in the direction sought with a large enough effect; inconclusive = small, poorly fitted or top-dose-only effect, or another doubt; inactive = no such curve, though single readings can be large; an effect the other way counts as inactive or inconclusive.

CCn1c2c(c(=O)n3ncc(C(=O)Nc4cccc(Cl)c4C)c13)CN(Cc1ccc(OC)cc1)CC2	none (no result: LmPK inh, AMA1 RON2 block, AmpC no deterg, Giardia FBPA inh-1)
COc1ccc(NC(=O)Cn2ncc3c4ccccc4n(Cc4ccccc4)c3c2=O)cc1OC	none (no result: LmPK inh, AMA1 RON2 block, AmpC no deterg, Giardia FBPA inh-1)
c1ccc2cc(OCCCn3ccnc3)ccc2c1	AMA1 RON2 block inconclusive, AmpC detergent inconclusive, Giardia FBPA inh-1 22µM | Giardia growth inactive | Mammalian tox inactive | Giardia FBPA inh-2 inactive | Rabbit FBPA inh inactive | GAPDH counter inactive
O=C(NC(=S)Nc1ncccn1)c1ccccc1Cl	Giardia FBPA inh-1 3.5µM | Giardia growth inconclusive | Mammalian tox inactive | Giardia FBPA inh-2 inactive | Rabbit FBPA inh inactive | GAPDH counter inactive
CCOC(=O)Cn1c(=O)oc2cc(S(=O)(=O)N3CCCc4ccccc43)ccc21	AmpC detergent inconclusive
Cc1c(C=Nc2ccc(S(=O)(=O)N(C)C)cc2)c(O)[nH]c(=O)c1C#N	none (no result: LmPK inh, AmpC detergent, AmpC no deterg, Giardia FBPA inh-1)
Cc1ccc(OCCCn2ccnc2)c(Br)c1	Giardia FBPA inh-1 18µM | Giardia growth inactive[10.4 µM] | Mammalian tox inactive | Giardia FBPA inh-2 inactive | Rabbit FBPA inh inactive | GAPDH counter inactive
c1cc(N2CCCCC2)nc(N2CCCCC2)n1	none (no result: LmPK inh, AmpC detergent, AmpC no deterg, Giardia FBPA inh-1)
CCN1CCN(CC(=O)N/N=C/c2cc(Br)cs2)CC1	Giardia FBPA inh-1 17.8µM | Giardia growth inactive | Mammalian tox inactive | Giardia FBPA inh-2 inactive | Rabbit FBPA inh inactive | GAPDH counter inactive
CN(c1ccccc1)S(=O)(=O)c1ccc(C(=O)Nc2nnc(C3CC3)o2)cc1	Giardia FBPA inh-1 4.46µM | Giardia growth inactive | Mammalian tox inconclusive | Giardia FBPA inh-2 inactive | Rabbit FBPA inh inactive | GAPDH counter inactive
CCc1ccc(NC(=O)C(C)Sc2ccc(S(=O)(=O)N3CCN(C)CC3)cn2)cc1 (configuration not stated)	none (no result: LmPK inh, Giardia FBPA inh-1)
CC1CCN(C(=O)CN(CCc2ccccc2)S(C)(=O)=O)CC1	none
Nc1nnc(-c2ccco2)s1	Giardia FBPA inh-1 6.3µM | Giardia growth inactive | Mammalian tox inactive | Giardia FBPA inh-2 inactive | Rabbit FBPA inh inactive | GAPDH counter inactive
O=C(O)CNC(=O)CC1S/C(=N/N=C2/NC(=O)CS2)NC1=O (configuration not stated)	Giardia FBPA inh-1 17.7µM | Giardia growth inconclusive | Mammalian tox inactive | Giardia FBPA inh-2 inactive | Rabbit FBPA inh inactive | GAPDH counter inactive
CCS(=O)(=O)N1CCc2cc(C(=O)NCc3ccccc3Cl)ccc21	none (no result: LmPK inh, AMA1 RON2 block, AmpC no deterg, Giardia FBPA inh-1)
O=C(Nc1cccc(C(=O)Nc2ccc(F)cc2F)c1)c1ccccc1	none
CCN(c1ccccc1)S(=O)(=O)c1ccc(C(=O)Nc2nnc(CSC)o2)cc1	AmpC detergent inconclusive, Giardia FBPA inh-1 15.8µM | Giardia growth inactive[10.4 µM] | Mammalian tox inactive | Giardia FBPA inh-2 inactive | Rabbit FBPA inh inactive | GAPDH counter inactive
Cc1cccc(N2C(=O)CC(Sc3ncn[nH]3)C2=O)c1 (configuration not stated)	Giardia FBPA inh-1 20µM | Giardia growth inactive | Mammalian tox inactive | Giardia FBPA inh-2 inactive | Rabbit FBPA inh inactive | GAPDH counter inactive
NC(=O)NC(=O)CC1S/C(=N/N=C2\CSC(=O)N2)NC1=O (configuration not stated)	Giardia FBPA inh-1 12.6µM | Giardia growth inactive | Mammalian tox inactive | Giardia FBPA inh-2 inactive | Rabbit FBPA inh inactive | GAPDH counter inactive
O=C(Nc1ccc(F)cc1F)c1cc(=O)n(-c2ccccc2)c(=O)[nH]1	Giardia FBPA inh-1 7.9µM | Giardia growth inactive | Mammalian tox inactive | Giardia FBPA inh-2 inactive | Rabbit FBPA inh inactive | GAPDH counter inactive
O=C(CSc1n[nH]c(-c2cccnc2)n1)Nc1ccc(Br)cc1	Giardia FBPA inh-1 14.1µM | Giardia growth inconclusive | Mammalian tox inactive | Giardia FBPA inh-2 inactive | Rabbit FBPA inh inactive | GAPDH counter inactive
C/C(=N\NC(=O)c1cc(C)[nH]n1)c1cccs1	none
C=CCSC1=N/C(=C\C=C\c2ccco2)C(=O)S1	AMA1 RON2 block inconclusive, Giardia FBPA inh-1 6.29µM | Giardia growth inactive | Mammalian tox inactive | Giardia FBPA inh-2 inactive | Rabbit FBPA inh inactive | GAPDH counter inactive
CC(=O)c1c(C)nc(-c2ccc(Cl)cc2)nc1N	Giardia FBPA inh-1 5µM | Giardia growth inactive | Mammalian tox inactive | Giardia FBPA inh-2 inactive | Rabbit FBPA inh inactive | GAPDH counter inactive
CCCCn1c(N)c(N(CC(C)C)C(=O)CN2C(=O)C3CCCCC3C2=O)c(=O)[nH]c1=O (configuration not stated)	AmpC detergent inconclusive (no result: LmPK inh, Giardia FBPA inh-1)
CCc1nc2ccc(C(=O)Nc3ccc(OC)c(OC)c3)cn2c1N(C)Cc1nccs1	none (no result: LmPK inh, AmpC detergent, AmpC no deterg, Giardia FBPA inh-1)
COc1ccc(C(=O)/C=C/Nc2ccccn2)c(OC)c1	none
Cc1ccc(N2C(=O)CC(Sc3ncn[nH]3)C2=O)cc1C (configuration not stated)	Giardia FBPA inh-1 18µM | Giardia growth inactive | Mammalian tox inactive | Giardia FBPA inh-2 inactive | Rabbit FBPA inh inactive | GAPDH counter inactive
